Measured values published in PubChem BioAssay (Tox21).
“And” between values parts separate entries of the source, which are not always exact repeats. Equal values may be shown once. Results filed as inconclusive are left out. Where a call stands in place of a potency, no number is given. The source holds several records for some structures; these can differ, active in one and inactive in another. The source made the active and inactive calls. Unless noted, calls follow the shape of the dose curve; as a rule, active = well fitted curve in the direction sought with a large enough effect in the repeat runs; inconclusive = weak or mixed curves; inactive = no such curve, though single readings can be large; an effect the other way counts as inactive or inconclusive.

Columns and labels:
[1] = biological target: Thyrotropin-releasing hormone receptor (Homo sapiens) (UniProt P34981); assay: qHTS assay to identify small molecule agonists of the thyrotropin-releasing hormone receptor (TRHR) signaling pathway (AID 1346891; calls by dose curve; also: series mostly up to about 58 µM)
Chain of Thyrotropin-releasing hormone receptor (Homo sapiens) (P34981 whole entry, looked up): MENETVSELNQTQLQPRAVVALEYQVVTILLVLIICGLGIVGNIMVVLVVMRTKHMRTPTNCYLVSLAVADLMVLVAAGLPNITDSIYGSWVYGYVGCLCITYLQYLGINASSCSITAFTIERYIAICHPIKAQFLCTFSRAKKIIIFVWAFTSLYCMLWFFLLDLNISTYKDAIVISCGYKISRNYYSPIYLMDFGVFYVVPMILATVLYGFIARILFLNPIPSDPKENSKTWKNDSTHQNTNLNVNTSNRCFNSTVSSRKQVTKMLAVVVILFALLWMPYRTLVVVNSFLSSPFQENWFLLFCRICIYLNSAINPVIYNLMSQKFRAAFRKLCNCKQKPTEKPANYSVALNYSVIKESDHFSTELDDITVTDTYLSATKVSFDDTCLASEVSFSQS
Outline: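 Agonist-mode intracellular calcium readout: kinetic fluorescence over 3 min at 1 s intervals after compound addition to TRHR-HEK293 cells (18 h seeded, 2 h dye-loaded at 37 C). Fifteen concentrations, triplicates.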

[2] = Human pregnane X receptor (PXR) small molecule agonists, qHTS cell viability counter screen (AID 1346977); also: nearly all actives have a fitted effect of over 50% in size; also: potency is read from the fitted curve at half-maximal effect
Outline: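 Same-well viability read: CellTiter-Fluor added after 23 hr compound exposure, fluorescence measured 1 hr later. Cells were PXR-Luc HepG2 seeded at 2,000/well in 5% charcoal-stripped FBS medium, rested 5 hr before dosing at 37 C.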

[3] = Caspase-3/7 induction in CHO-K1 cells by small molecules, qHTS cell viability counter screen (AID 1346979); also: nearly all actives have a fitted effect of over 35% in size; also: potency is read from the fitted curve at half-maximal effect
Outline: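 Cytotoxicity counter screen: CellTiter-Fluor added to compound-treated wild-type CHO-K1 cells at 16 h (37C, 5% CO2), fluorescence measured 1 h later; same wells as caspase-3/7 measurement.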

[4] = Caspase-3/7 induction in CHO-K1 cells by small molecules, qHTS assay (AID 1346980); also: nearly all actives have a fitted effect of over 15% in size
Outline: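 Wild-type CHO-K1 cells exposed to compounds for 17hr at 37 C, 5% CO2. Caspase-3/7 activity then measured by Caspase-Glo 3/7 luminescence after 30min at room temperature.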

[5] = Caspase-3/7 induction in HepG2 cells by small molecules, qHTS cell viability counter screen (AID 1346981); also: nearly all actives have a fitted effect of over 30% in size; also: potency is read from the fitted curve at half-maximal effect
Outline: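 Wild-type HepG2 cells (2,000/well) were allowed to settle for 5 hr at 37 C, 5% CO2, then dosed with compounds in DMSO by pin transfer. After 16 hr at 37 C, CellTiter-Fluor was added and fluorescence read 1 hr later.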

[6] = biological target: Nuclear receptor subfamily 1 group I member 2 (Rattus norvegicus) (UniProt Q9R1A7); assay: Rat pregnane X receptor (rPXR) activation by small molecules, qHTS assay (AID 1346983); conditions: rPXR luciferase reporter cells, One-Glo luminescence, 24 h; max activation: stronger effect = higher value; also: nearly all actives have a fitted effect of over 20% in size; also: potency is read from the fitted curve at half-maximal effect
Chain of Nuclear receptor subfamily 1 group I member 2 (Rattus norvegicus) (Q9R1A7 whole entry, looked up): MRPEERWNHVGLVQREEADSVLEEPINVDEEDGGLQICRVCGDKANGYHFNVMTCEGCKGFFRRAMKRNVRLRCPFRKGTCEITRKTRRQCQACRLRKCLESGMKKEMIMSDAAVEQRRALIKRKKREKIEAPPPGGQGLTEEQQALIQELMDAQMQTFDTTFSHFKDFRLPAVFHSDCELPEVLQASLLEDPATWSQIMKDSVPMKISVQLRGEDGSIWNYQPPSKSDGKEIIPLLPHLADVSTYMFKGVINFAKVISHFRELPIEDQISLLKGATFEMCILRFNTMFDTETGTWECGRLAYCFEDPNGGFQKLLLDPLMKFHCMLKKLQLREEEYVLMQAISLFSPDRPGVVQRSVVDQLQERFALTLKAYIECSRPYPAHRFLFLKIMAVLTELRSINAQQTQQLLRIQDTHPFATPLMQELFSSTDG
Outline: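 Cell-based rPXR activation assay: rPXR cells, 2,000 per well, rested 5hr at 37 C, then exposed to compounds in DMSO for 24 hr at 37 C. Luciferase activity read by One-Glo luminescence after 30 min at room temperature.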

[7] = biological target: Cytochrome P450 2D6 (Homo sapiens) (UniProt P10635); assay: Cytochrome P450 Family 2 Subfamily D Member 6 (CYP2D6) small molecule antagonists: luciferase reporter qHTS assay (AID 1671196); also: nearly all actives have a fitted effect of over 50% in size; also: potency is read from the fitted curve at half-maximal effect
Chain of Cytochrome P450 2D6 (Homo sapiens) (P10635 whole entry, looked up): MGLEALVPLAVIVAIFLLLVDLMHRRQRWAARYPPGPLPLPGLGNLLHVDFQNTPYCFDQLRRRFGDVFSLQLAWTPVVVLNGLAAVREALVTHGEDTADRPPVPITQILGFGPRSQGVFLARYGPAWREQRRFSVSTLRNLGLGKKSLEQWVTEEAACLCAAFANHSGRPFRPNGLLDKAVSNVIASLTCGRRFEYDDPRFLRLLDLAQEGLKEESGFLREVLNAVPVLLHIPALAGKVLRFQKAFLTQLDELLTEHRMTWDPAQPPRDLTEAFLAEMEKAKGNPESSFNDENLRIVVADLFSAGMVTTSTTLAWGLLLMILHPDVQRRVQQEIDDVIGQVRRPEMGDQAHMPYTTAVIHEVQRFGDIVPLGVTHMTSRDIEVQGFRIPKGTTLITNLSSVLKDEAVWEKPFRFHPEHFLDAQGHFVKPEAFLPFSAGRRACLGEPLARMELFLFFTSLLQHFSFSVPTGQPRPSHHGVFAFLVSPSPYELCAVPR
Outline: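 CYP2D6 enzyme–substrate mix was held with compound for 10 min at room temperature, then NADPH regeneration solution was added and the reaction ran 1 h at room temperature. Luciferin product was detected by luminescence after 20 min with detection reagent.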

[8] = biological target: Cytochrome P450 2C19 (Homo sapiens) (UniProt P33261); assay: Cytochrome P450 Family 2 Subfamily C Member 19 (CYP2C19) small molecule antagonists: luciferase reporter qHTS assay (AID 1671197); also: nearly all actives have a fitted effect of over 65% in size; also: potency is read from the fitted curve at half-maximal effect
Chain of Cytochrome P450 2C19 (Homo sapiens) (P33261 whole entry, looked up): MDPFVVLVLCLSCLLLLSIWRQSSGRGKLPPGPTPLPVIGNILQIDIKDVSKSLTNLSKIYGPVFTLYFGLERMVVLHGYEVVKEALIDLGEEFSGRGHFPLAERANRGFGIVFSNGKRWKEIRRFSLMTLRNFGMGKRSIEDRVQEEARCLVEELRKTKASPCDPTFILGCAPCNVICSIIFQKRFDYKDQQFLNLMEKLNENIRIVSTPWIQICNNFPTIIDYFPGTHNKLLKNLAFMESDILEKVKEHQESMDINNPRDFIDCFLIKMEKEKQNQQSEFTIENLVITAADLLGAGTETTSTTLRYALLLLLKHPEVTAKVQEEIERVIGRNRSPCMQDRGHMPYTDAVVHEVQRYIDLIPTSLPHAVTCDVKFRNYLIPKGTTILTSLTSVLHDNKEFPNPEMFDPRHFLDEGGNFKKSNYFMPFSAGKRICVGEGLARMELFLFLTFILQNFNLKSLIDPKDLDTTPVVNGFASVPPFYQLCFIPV
Outline: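 P450-Glo CYP2C19 system: enzyme-substrate mix with compound 10 min at room temperature, then NADPH regeneration solution, 1 h at 37C. Proluciferin-to-luciferin conversion detected by luminescence after 20 min with detection reagent; ketoconazole as positive control.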

[9] = biological target: Cytochrome P450 2C9 (Homo sapiens) (UniProt P11712); assay: Cytochrome P450 Family 2 Subfamily C Member 9 (CYP2C9) small molecule antagonists: luciferase reporter qHTS assay (AID 1671198); also: nearly all actives have a fitted effect of over 50% in size; also: potency is read from the fitted curve at half-maximal effect
Chain of Cytochrome P450 2C9 (Homo sapiens) (P11712 whole entry, looked up): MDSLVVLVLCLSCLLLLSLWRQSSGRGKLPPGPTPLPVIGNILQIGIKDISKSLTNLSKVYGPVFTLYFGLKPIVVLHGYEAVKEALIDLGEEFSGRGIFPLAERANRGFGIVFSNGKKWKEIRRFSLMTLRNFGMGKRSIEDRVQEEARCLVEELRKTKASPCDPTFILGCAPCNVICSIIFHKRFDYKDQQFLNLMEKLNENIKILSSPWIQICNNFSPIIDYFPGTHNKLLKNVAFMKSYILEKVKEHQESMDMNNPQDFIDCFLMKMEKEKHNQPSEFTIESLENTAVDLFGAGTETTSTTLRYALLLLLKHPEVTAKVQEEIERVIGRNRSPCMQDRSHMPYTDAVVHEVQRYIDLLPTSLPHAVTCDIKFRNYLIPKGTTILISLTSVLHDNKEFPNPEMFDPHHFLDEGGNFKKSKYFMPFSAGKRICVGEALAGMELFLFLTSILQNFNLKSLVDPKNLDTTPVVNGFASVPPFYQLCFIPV
Outline: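 P450-Glo proluciferin substrate with CYP2C9 enzyme; 10 min RT preincubation, then NADPH regeneration 1 h at 37C; luciferin detection reagent 20 min RT, luminescence in relative luminescence units.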

[10] = biological target: Cytochrome P450 1A2 (Homo sapiens) (UniProt P05177); assay: Cytochrome P450 Family 1 Subfamily A Member 2 (CYP1A2) small molecule antagonists: luciferase reporter qHTS assay (AID 1671199); also: nearly all actives have a fitted effect of over 50% in size; also: potency is read from the fitted curve at half-maximal effect
Chain of Cytochrome P450 1A2 (Homo sapiens) (P05177 whole entry, looked up): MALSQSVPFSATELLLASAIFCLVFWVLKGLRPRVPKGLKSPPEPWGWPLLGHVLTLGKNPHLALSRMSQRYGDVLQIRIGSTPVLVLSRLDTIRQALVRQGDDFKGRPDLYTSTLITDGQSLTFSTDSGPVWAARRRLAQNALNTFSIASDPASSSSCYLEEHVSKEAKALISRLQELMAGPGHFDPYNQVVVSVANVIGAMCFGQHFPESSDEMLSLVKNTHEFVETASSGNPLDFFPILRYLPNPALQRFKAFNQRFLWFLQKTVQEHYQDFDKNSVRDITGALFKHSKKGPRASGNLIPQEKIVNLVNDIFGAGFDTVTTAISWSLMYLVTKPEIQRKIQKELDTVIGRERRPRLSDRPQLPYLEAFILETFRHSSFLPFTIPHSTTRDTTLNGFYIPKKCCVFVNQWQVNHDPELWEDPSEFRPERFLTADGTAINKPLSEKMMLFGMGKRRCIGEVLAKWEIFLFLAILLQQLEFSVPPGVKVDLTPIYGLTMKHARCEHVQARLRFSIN
Outline: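 Human CYP1A2 activity measured with a P450-Glo proluciferin substrate; compounds in DMSO preincubated 10 min at room temperature with enzyme-substrate mix, then NADPH regeneration system added for 1 h. Luciferin detection reagent, 20 min, luminescence read.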

[11] = biological target: Voltage-gated inwardly rectifying potassium channel KCNH2 (Homo sapiens) (UniProt Q12809); assay: Human Ether-a-go-go-Related Gene (hERG) channel small molecule antagonists: fluorescence cell-based qHTS assay (AID 1671200)
Chain of Voltage-gated inwardly rectifying potassium channel KCNH2 (Homo sapiens) (Q12809 whole entry, looked up): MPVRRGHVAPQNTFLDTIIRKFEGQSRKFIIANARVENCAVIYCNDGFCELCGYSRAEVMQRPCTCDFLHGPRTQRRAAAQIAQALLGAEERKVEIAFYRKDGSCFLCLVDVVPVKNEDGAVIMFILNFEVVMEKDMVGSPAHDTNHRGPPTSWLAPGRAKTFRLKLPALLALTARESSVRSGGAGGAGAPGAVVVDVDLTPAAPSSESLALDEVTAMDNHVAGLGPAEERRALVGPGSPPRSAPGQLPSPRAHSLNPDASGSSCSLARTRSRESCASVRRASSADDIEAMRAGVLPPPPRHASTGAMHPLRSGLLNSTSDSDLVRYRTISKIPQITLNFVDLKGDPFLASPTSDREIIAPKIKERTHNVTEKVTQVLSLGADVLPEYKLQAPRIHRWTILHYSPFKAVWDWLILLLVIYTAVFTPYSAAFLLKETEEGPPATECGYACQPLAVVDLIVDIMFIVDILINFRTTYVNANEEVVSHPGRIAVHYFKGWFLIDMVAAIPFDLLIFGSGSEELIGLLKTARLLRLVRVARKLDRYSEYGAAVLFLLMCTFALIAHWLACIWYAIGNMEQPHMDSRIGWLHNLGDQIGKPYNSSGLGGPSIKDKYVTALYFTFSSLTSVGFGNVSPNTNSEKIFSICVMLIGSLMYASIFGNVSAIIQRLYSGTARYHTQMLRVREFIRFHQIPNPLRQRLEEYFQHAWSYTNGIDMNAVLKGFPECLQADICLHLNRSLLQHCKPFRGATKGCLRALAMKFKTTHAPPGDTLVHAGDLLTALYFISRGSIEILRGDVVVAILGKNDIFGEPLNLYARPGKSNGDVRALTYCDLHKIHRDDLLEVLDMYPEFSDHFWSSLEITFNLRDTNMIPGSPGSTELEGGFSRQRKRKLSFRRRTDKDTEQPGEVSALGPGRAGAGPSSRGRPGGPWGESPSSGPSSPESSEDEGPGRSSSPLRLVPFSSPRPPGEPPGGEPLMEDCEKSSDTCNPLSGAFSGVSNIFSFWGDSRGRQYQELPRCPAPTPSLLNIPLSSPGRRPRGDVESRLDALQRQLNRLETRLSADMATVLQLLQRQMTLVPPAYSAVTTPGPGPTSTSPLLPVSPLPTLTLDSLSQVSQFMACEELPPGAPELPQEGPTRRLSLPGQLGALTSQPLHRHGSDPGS
Outline: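 Thallium flux as potassium surrogate: FluxOR II dye loaded 1 h at room temperature into hERG-expressing U2OS cells, then stimulus buffer added after 10 min. Kinetic 480 nm excitation/540 nm emission read, 2 min.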

[12] = biological target: Nuclear receptor subfamily 1 group I member 2 (Homo sapiens) (UniProt O75469); assay: Human pregnane X receptor (PXR) small molecule agonists, qHTS assay (AID 1346982); also: nearly all actives have a fitted effect of over 35% in size; also: potency is read from the fitted curve at half-maximal effect
Chain of Nuclear receptor subfamily 1 group I member 2 (Homo sapiens) (O75469 whole entry, looked up): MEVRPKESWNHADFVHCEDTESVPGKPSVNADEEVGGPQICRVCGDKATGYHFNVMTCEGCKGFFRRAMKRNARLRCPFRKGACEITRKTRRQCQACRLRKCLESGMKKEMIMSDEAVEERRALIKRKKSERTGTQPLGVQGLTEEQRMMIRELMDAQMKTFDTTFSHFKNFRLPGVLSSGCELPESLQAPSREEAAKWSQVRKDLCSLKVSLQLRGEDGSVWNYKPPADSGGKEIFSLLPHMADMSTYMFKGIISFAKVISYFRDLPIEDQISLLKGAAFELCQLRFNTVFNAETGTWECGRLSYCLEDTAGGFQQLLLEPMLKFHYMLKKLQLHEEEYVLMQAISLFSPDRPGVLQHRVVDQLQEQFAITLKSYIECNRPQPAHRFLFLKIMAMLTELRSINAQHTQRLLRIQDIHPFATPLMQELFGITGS
Outline: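 PXR-Luc HepG2 cells (CYP3A4 promoter-driven luciferase) were seeded in medium with 5% charcoal-stripped FBS, left 5 hr at 37 C, then exposed to compounds in DMSO for 24 hr. Luminescence was read after ONE-Glo addition.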

[13] = Caspase-3/7 induction in HepG2 cells by small molecules, qHTS assay (AID 1346978); also: nearly all actives have a fitted effect of over 15% in size
Outline: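 Wild-type HepG2 cells, 2,000/well, settled 5 hr at 37 C and 5% CO2, then compound-treated for 17 hr; caspase-3/7 activity read by luminescent Caspase-Glo 3/7 after 30 min at room temperature.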

[14] = biological target: Cytochrome P450 3A4 (Homo sapiens) (UniProt P08684); assay: Cytochrome P450 Family 3 Subfamily A Member 4 (CYP3A4) small molecule antagonists: luciferase reporter qHTS assay (AID 1671201); also: nearly all actives have a fitted effect of over 50% in size; also: potency is read from the fitted curve at half-maximal effect
Chain of Cytochrome P450 3A4 (Homo sapiens) (P08684 whole entry, looked up): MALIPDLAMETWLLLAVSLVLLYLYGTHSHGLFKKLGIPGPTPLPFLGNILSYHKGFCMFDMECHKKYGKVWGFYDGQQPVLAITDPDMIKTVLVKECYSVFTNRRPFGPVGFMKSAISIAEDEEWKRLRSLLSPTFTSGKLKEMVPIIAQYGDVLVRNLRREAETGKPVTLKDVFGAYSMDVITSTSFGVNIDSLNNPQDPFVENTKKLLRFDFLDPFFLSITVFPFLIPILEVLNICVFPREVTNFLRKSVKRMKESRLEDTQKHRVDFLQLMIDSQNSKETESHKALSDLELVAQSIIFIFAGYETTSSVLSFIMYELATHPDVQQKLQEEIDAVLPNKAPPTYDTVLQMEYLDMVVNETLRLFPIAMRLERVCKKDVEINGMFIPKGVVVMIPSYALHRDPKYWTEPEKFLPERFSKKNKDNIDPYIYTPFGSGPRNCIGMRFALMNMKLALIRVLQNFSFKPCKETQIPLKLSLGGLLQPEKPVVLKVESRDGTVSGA
Outline: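 Recombinant human CYP3A4 converts a proluciferin substrate to luciferin over 1 h at room temperature after NADPH regeneration solution is added (compound preincubated 10 min); detection reagent stops reaction, luminescence read 20 min later as relative units.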

[15] = biological target: Nuclear receptor subfamily 1 group I member 2 (Homo sapiens) (UniProt O75469); assay: CYP3A4 induction through human pregnane X receptor (PXR) by small molecules, qHTS assay (AID 1346984); also: nearly all actives have a fitted effect of over 40% in size
Outline: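 DPX-2 cells (HepG2 co-transfected with PXR and CYP3A4 promoter-luciferase) treated with compounds 24 h at 37C; luciferin-IPA CYP3A4 substrate 3uM final added for 3 h, then One-Glo; luminescence read. qHTS format.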

Compound | Potency [1] | Potency [2] | Potency [3] | Potency [4] | Potency [5] | max activation [6] | Potency [7] | Potency [8] | Potency [9] | Potency [10] | Potency [11] | Potency [12] | Potency [13] | Potency [14] | Potency [6] | outcome [15]
NC(=O)NNc1ccccc1 | inactive | inactive | inactive | inactive | inactive | -0.925% (inactive) and 0.997% (inactive) |  |  |  |  |  |  |  |  |  | 
NCc1cccc(CN)c1 | inactive | inactive | inactive | inactive | inactive |  | 580 nM (active) and 35.6 µM (active) | 36.6 µM (active) and 31.7 µM (active) | 36.6 µM (active) and 39.9 µM (active) | 35.6 µM (active) | inactive |  |  |  |  | 
CC(C)(CO)COC(=O)C(C)(C)CO | inactive | inactive | inactive | inactive | inactive |  | inactive | 8.94 µM (active) and 39.9 µM (active) |  | inactive | inactive | inactive |  |  |  | 
OCC1CCCO1 (centres undefined) | inactive | inactive |  | inactive | inactive |  | inactive | 40.7 µM (active) and inactive |  | inactive | inactive | inactive | inactive | inactive |  | 
Cc1cc(O)c2c(c1)C(=O)c1cc(O)cc(O)c1C2=O | inactive | 29.9 µM (active) | 48.6 µM (active) | inactive | 26.7 µM (active) and 21.7 µM (active) |  | inactive | inactive and 35.6 µM (active) | 12.3 µM (active) and 11.2 µM (active) | 8.94 µM (active) | inactive | 29.9 µM (active) and 21.7 µM (active) |  | 27.6 µM (active) and 22.4 µM (active) |  | 
CC#C[C@]1(O)CC[C@H]2[C@@H]3CCC4=CC(=O)CCC4=C3[C@@H](c3ccc(N(C)C)cc3)C[C@@]21C | inactive | inactive |  | inactive | 30.6 µM (active) |  | 63.3 µM (active) and 38.9 µM (active) | 20 µM (active) | 2.24 µM (active) and 2.75 µM (active) | inactive |  | 48.6 µM (active) and 23.7 µM (active) |  |  | 10 µM (active) | inactive
CC(C)(C)C1CCC(O)CC1 (centres undefined) | inactive | inactive | inactive | inactive | inactive |  | inactive | 32.2 µM (active) and inactive | inactive | 72 µM (active) and inactive | inactive | inactive |  | inactive |  | 
Oc1ccc2ccccc2c1N=Nc1ccccc1 | inactive | 27.3 µM (active) and 30.6 µM (active) | 48.5 µM (active) and 27.3 µM (active) | inactive | 48.5 µM (active) and 27.3 µM (active) |  | 35.6 µM (active) and inactive | 31.7 µM (active) | 11.2 µM (active) and 14.2 µM (active) | 356 nM (active) and 2.52 µM (active) | inactive | 43.2 µM (active) and 21.7 µM (active) |  | 6.33 µM (active) and 20 µM (active) |  | 
